# Test results: PubChem BioAssay (Tox21)
# Values without a mark were called inactive. Results filed as inconclusive are left out. A call without a number means that no potency is given here. Calls of active or inactive are those of the source. Calls follow the shape of the full dose curve.
# Molecular target: Acetylcholinesterase (Homo sapiens) (UniProt P22303)
# Test: Acetylcholinesterase (AChE) small molecule antagonists: fluorescence cell-based qHTS assay (AID 1347398); also: nearly all actives have a fitted effect of over 50% in size
# Conditions: SH-SY5Y cells; Potency: AChE activity; outcome: AChE activity; series mostly up to 115 µM
# In short: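 Cells (SH-SY5Y) attached overnight, were dosed with compound or DMSO vehicle for 30 min at 37 C, and then incubated 40 min at room temperature with acetylthiocholine and Thiolite Green; green fluorescence indexed AChE activity.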
# Chain of Acetylcholinesterase (Homo sapiens) (P22303 whole entry, looked up): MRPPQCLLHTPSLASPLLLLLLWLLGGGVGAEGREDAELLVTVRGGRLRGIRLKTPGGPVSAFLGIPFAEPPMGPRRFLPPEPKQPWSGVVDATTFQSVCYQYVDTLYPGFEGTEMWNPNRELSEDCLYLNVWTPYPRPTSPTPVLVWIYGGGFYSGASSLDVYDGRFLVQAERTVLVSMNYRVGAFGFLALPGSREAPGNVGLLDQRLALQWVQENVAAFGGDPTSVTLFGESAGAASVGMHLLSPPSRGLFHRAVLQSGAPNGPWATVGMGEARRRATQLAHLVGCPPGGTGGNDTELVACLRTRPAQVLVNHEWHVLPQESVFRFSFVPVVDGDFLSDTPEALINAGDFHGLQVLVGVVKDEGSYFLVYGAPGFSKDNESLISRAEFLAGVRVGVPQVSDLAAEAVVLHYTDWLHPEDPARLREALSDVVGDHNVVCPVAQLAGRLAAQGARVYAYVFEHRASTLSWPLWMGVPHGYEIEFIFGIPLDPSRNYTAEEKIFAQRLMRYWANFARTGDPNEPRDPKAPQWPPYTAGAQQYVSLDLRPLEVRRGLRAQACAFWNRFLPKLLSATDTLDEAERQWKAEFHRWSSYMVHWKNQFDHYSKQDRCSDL
Structure (SMILES),Potency,"activity change, negative = inhibition"
C[C@H](O)C(=O)Nc1c(I)c(C(=O)NC(CO)CO)c(I)c(C(=O)NC(CO)CO)c1I,inactive,–
C=C(C)CCO,inactive,–
O=C1Cc2ccccc2N1c1c(Cl)cccc1Cl,inactive,–
CN(C)CCOc1ccccc1Cc1ccccc1,inactive,–
COc1ccc2sc(C(=O)Nc3nnn[nH]3)c(OC(C)C)c2c1,inactive,–
O=[N+]([O-])c1ccc(Nc2ccc(Nc3ccccc3)c(S(=O)(=O)O)c2)c([N+](=O)[O-])c1,inactive,–
CCCCN,inactive,–
CCCCCCCCCCCCCCCCCl,–,-0.0126% [at 23.8 µM]
CCN(CC)C(C)=O,inactive,–
CN(CC1(C)CCCO1)S(=O)(=O)c1ccc(Cl)c(S(N)(=O)=O)c1 (stereo not given),inactive,–
CCOc1ncc(F)c(=O)[nH]1,inactive,–
CC(C)(c1ccc(Oc2ccc3c(c2)C(=O)OC3=O)cc1)c1ccc(Oc2ccc3c(c2)C(=O)OC3=O)cc1,inactive,–
COC(=O)C1CC(=O)C(C(=O)OC)CC1=O (stereo not given),–,1.15% [at 10.5 µM]
O=C(OCC(COC(=O)c1ccccc1)(COC(=O)c1ccccc1)COC(=O)c1ccccc1)c1ccccc1,inactive,–
CCOC(=O)[C@H](CCc1ccccc1)N[C@@H](C)C(=O)N1Cc2cc(OC)c(OC)cc2C[C@H]1C(=O)O,inactive,–
COC(=O)[C@H]1[C@H]2C[C@@H]3c4[nH]c5cc(OC)ccc5c4CCN3C[C@H]2C[C@@H](OC(=O)COc2ccc(OC)cc2)[C@@H]1OC,inactive,–
CCCCCCCCCCCCN1CCOCC1,inactive,–
Nc1ccnc(=O)[nH]1,inactive,–
Nc1cnn([C@@H]2O[C@H](CO)[C@@H](O)[C@H]2O)c(=O)n1,inactive,–
C=CCOc1nc(OCC=C)nc(OCC=C)n1,inactive,–

Structure (SMILES),Potency,"activity change, negative = inhibition"
C=C(C)C(=O)OCCOCC,inactive,–
C=C(C)C(=O)OC1CC(C)CC(C)(C)C1 (stereo not given),inactive,–
CC(C)NCCCC1(C(N)=O)c2ccccc2-c2ccccc21,inactive,–
CC(CSC(=O)c1ccccc1)C(=O)N1C[C@@H](Sc2ccccc2)C[C@H]1C(=O)O (stereo not given in full),–,13.2% [at 23.8 µM]
CCN1CCN(c2cc3c(cc2F)c(=O)c(C(=O)O)cn3C2CC2)CC1,inactive,–
CC(CN(C)C)CN1c2ccccc2CCc2ccccc21 (stereo not given),inactive,–
CCCCNCCCC,inactive,–
CCCCCCCCOC(=O)CCCCCCCCC(=O)OCCCCCCCC,inactive,–
CC(=O)SC[C@@H](Cc1ccccc1)C(=O)NCC(=O)OCc1ccccc1,inactive,–
CC(C)OC(=O)c1ccccc1C(=O)OC(C)C,inactive,–
CCCCCCOc1ccc(N)cc1,inactive,–
CC(C)Cc1ccc(C(C)C(=O)OCc2ccccn2)cc1 (stereo not given),inactive,–
O=c1[nH]sc2ccccc12,inactive,–
O=C(O)CNC(=O)c1ccccc1I,inactive,–
O=P(O)(O)C(O)(Cc1cccnc1)P(=O)(O)O,inactive,–
Oc1cccc(O)c1O,inactive,–
CCCCCCC(C)Nc1ccc(Nc2ccccc2)cc1 (stereo not given),inactive,–
CCCCCCCCCCCCS(=O)(=O)Cl,–,0.319% [at 23.8 µM]
CC(=O)O[C@@H]1C[C@@H]2CC[C@@]1(C)C2(C)C,inactive,–
CC(C)C(C)C,inactive,–

# Molecular target: Acetylcholinesterase (Homo sapiens) (UniProt P22303)
# Test: Acetylcholinesterase (AChE) small molecule antagonists: enzyme-based qHTS assay with human liver microsomes (AID 1347399); also: nearly all actives have a fitted effect of over 60% in size
# Conditions: Potency: qHTS inhibition; outcome: qHTS inhibition; series mostly up to 115 µM
# In short: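 Recombinant human AChE (50 mU/mL in the enzyme mix) and human liver microsomes (0.25 mg/mL final) were preincubated with compound and NADPH (0.25 mg/mL final) for 30 min at 37 C. Acetylthiocholine/DTNB was then added; thiocholine was read colorimetrically after 10 min at room temperature.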
Structure (SMILES),Potency,"activity change, negative = inhibition"
C[C@H](O)C(=O)Nc1c(I)c(C(=O)NC(CO)CO)c(I)c(C(=O)NC(CO)CO)c1I,inactive,–
C=C(C)CCO,inactive,–
O=C1Cc2ccccc2N1c1c(Cl)cccc1Cl,inactive,–
CN(C)CCOc1ccccc1Cc1ccccc1,inactive,–
COc1ccc2sc(C(=O)Nc3nnn[nH]3)c(OC(C)C)c2c1,inactive,–
O=[N+]([O-])c1ccc(Nc2ccc(Nc3ccccc3)c(S(=O)(=O)O)c2)c([N+](=O)[O-])c1,inactive,–
CCCCN,inactive,–
CCCCCCCCCCCCCCCCCl,–,2.03% [at 23.6 µM]
CCN(CC)C(C)=O,inactive,–
CN(CC1(C)CCCO1)S(=O)(=O)c1ccc(Cl)c(S(N)(=O)=O)c1 (stereo not given),inactive,–
CCOc1ncc(F)c(=O)[nH]1,inactive,–
CC(C)(c1ccc(Oc2ccc3c(c2)C(=O)OC3=O)cc1)c1ccc(Oc2ccc3c(c2)C(=O)OC3=O)cc1,inactive,–
COC(=O)C1CC(=O)C(C(=O)OC)CC1=O (stereo not given),–,-0.962% [at 10.5 µM]
O=C(OCC(COC(=O)c1ccccc1)(COC(=O)c1ccccc1)COC(=O)c1ccccc1)c1ccccc1,inactive,–
CCOC(=O)[C@H](CCc1ccccc1)N[C@@H](C)C(=O)N1Cc2cc(OC)c(OC)cc2C[C@H]1C(=O)O,inactive,–
COC(=O)[C@H]1[C@H]2C[C@@H]3c4[nH]c5cc(OC)ccc5c4CCN3C[C@H]2C[C@@H](OC(=O)COc2ccc(OC)cc2)[C@@H]1OC,inactive,–
CCCCCCCCCCCCN1CCOCC1,inactive,–
Nc1ccnc(=O)[nH]1,inactive,–
Nc1cnn([C@@H]2O[C@H](CO)[C@@H](O)[C@H]2O)c(=O)n1,inactive,–
C=CCOc1nc(OCC=C)nc(OCC=C)n1,inactive,–

Structure (SMILES),Potency,"activity change, negative = inhibition"
C=C(C)C(=O)OCCOCC,inactive,–
C=C(C)C(=O)OC1CC(C)CC(C)(C)C1 (stereo not given),inactive,–
CC(C)NCCCC1(C(N)=O)c2ccccc2-c2ccccc21,inactive,–
CC(CSC(=O)c1ccccc1)C(=O)N1C[C@@H](Sc2ccccc2)C[C@H]1C(=O)O (stereo not given in full),–,2.18% [at 23.6 µM]
CCN1CCN(c2cc3c(cc2F)c(=O)c(C(=O)O)cn3C2CC2)CC1,inactive,–
CC(CN(C)C)CN1c2ccccc2CCc2ccccc21 (stereo not given),inactive,–
CCCCNCCCC,inactive,–
CCCCCCCCOC(=O)CCCCCCCCC(=O)OCCCCCCCC,inactive,–
CC(=O)SC[C@@H](Cc1ccccc1)C(=O)NCC(=O)OCc1ccccc1,inactive,–
CC(C)OC(=O)c1ccccc1C(=O)OC(C)C,inactive,–
CCCCCCOc1ccc(N)cc1,inactive,–
CC(C)Cc1ccc(C(C)C(=O)OCc2ccccn2)cc1 (stereo not given),inactive,–
O=c1[nH]sc2ccccc12,inactive,–
O=C(O)CNC(=O)c1ccccc1I,inactive,–
O=P(O)(O)C(O)(Cc1cccnc1)P(=O)(O)O,inactive,–
Oc1cccc(O)c1O,inactive,–
CCCCCCC(C)Nc1ccc(Nc2ccccc2)cc1 (stereo not given),inactive,–
CCCCCCCCCCCCS(=O)(=O)Cl,–,0.324% [at 23.6 µM]
CC(=O)O[C@@H]1C[C@@H]2CC[C@@]1(C)C2(C)C,inactive,–
CC(C)C(C)C,inactive,–
